These results are taken from PubChem BioAssay (NCATS).

The structures appear in SMILES notation. Records with an inconclusive call do not appear. Calls of active or inactive are those of the source. Calls follow the shape of the dose curve; as a rule, active = well fitted inhibition curve with a large enough effect; inconclusive = small, poorly fitted or top-dose-only effect; inactive = flat fitted curve, though single readings scatter.

Holding throughout (experiment): qHTS profiling for inhibitors of Plasmodium falciparum proliferation (AID 504749); also: nearly all actives have a fitted effect of over 60% in size
Common to all, as to conditions: P. falciparum in erythrocytes, SYBR Green DNA, 72 h; series mostly up to 28.7 µM
(Quantitative high-throughput screening tests each substance at several concentrations.)

Experiment [1] relates to DIV17. The method, boiled down:
(§1)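 P. falciparum-infected erythrocytes (0.3% parasitemia, 2.5% hematocrit final) were exposed to compounds for 72 h at 37 C in 5% CO2, then lysed with SYBR Green buffer overnight at room temperature; parasite DNA fluorescence was normalized to artemisinin and DMSO controls.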

Experiment [2] has as its system Dd2. The method, boiled down: as §1
Experiment [3] deals with ECU. The method, boiled down: as §1
For experiment [4], the system named is FAB9. The method, boiled down:
as §1

The subject of experiment [5] is HB3. The method, boiled down: as §1
Experiment [6] deals with JCK. The method in brief:
as §1

The test system of experiment [7] is PAD. The method, boiled down: as §1
For experiment [8], the system named is PC49. The method in brief:
as §1

Experiment [9] has as its system TAB113. The method in brief:
as §1

The test system of experiment [10] is DIV30. The method, boiled down: as §1
The test system of experiment [11] is GB4. The method in brief:
as §1

In experiment [12] the test system is N140. The method, boiled down: as §1
The test system of experiment [13] is P93_24. The method, boiled down: as §1
In experiment [14] the test system is P94_40. The method, boiled down: as §1
The test system of experiment [15] is PC15. The method in brief: as §1
The subject of experiment [16] is SC27B. The method, boiled down:
as §1

Experiment [17] deals with TAB109. The method, boiled down: as §1
In experiment [18] the test system is TAB165. The method in brief:
as §1

Experiment [19] concerns ICS. The method, boiled down:
as §1

Experiment [20] deals with PC26. The method in brief: as §1
Potency is read from the fitted curve at half-maximal effect.

`CCN(CC)CCOc1ccccc1C(=O)CCc1ccccc1`: the values for the Potency in experiment [1] and in [2] were 7.57 µM (active) and 4.47 µM (active), respectively. In addition, the Potency result in experiment [3], in [4], in experiment [5], in [6], in [7] and in experiment [8] was “inactive” throughout. Besides, in [9], the Potency result is “inactive”.

Take `OCCOCCN1CCN(C2=Nc3ccccc3Sc3ccccc32)CC1`: the Potency entry in experiment [1], in experiment [10], in experiment [3], in experiment [4], in [11] and in experiment [5] was “inactive” throughout. In addition, the Potency entry in [6], in [12], in experiment [13], in experiment [14], in experiment [7] and in [15] was “inactive” throughout. In addition, the Potency result in [8], in experiment [16], in experiment [17], in experiment [9] and in experiment [18] was “inactive” throughout.

For `CN(C)CCC[C@@]1(c2ccc(F)cc2)OCc2cc(C#N)ccc21`, the Potency entry in experiment [1], in experiment [10], in experiment [3], in [4], in [11] and in experiment [5] was “inactive” each time. Moreover, the Potency result in experiment [19], in experiment [6], in [12], in experiment [13], in experiment [14] and in experiment [7] was “inactive” each time. For the same compound, the Potency result in experiment [15], in experiment [20], in [8], in [16], in experiment [17] and in experiment [9] was “inactive” each time.

For `CC(=O)Nc1ccc(S(=O)(=O)Nc2ccc([N+](=O)[O-])cc2)cc1`, the Potency entry in [1], in experiment [2], in [3], in experiment [4], in experiment [11] and in experiment [5] was “inactive” each time. In addition, the Potency result in [19], in experiment [6], in experiment [12], in experiment [13], in [14] and in experiment [7] was “inactive” each time. Besides, the Potency result in experiment [15], in experiment [20], in experiment [8], in experiment [16], in experiment [17] and in [9] was “inactive” each time. Moreover, the Potency entry in [18] was “inactive”.

On to `CN(Cc1ccc(C(C)(C)C)cc1)Cc1cccc2ccccc12`, for which the Potency result in [1], in experiment [10], in [3], in [4], in experiment [11] and in [6] was “inactive” each time. For the same compound, the Potency entry in [12], in [7], in [15], in experiment [20], in [8] and in experiment [16] was “inactive” throughout. In addition, the Potency result in experiment [17] is “inactive”.

Turning to `Clc1cccc(C(c2ccc3nc[nH]c3c2)n2ccnc2)c1` (stereo unspecified), the Potency in experiment [1] is 13.5 µM (active); in experiment [10], 12 µM (active); in experiment [3], 3.16 µM (active); in experiment [11] it was 12 µM (active); in experiment [19], 5.62 µM (active); in experiment [12], 10 µM (active). The Potency was 7.08 µM (active) in [13], 12.6 µM (active) in experiment [15], 10 µM (active) in experiment [16] and 7.94 µM (active) in experiment [18]. Further, the Potency entry in experiment [6] and in experiment [8] was “inactive” throughout.

Take `O=C(O)C1(C(=O)O)CCC1.[NH2-].[NH2-].[Pt+2]`: the Potency entry in experiment [1], in experiment [10], in experiment [3], in experiment [4], in [11] and in experiment [6] was “inactive” throughout. The Potency entry in [12], in [13], in [14], in [7], in experiment [15] and in experiment [20] was “inactive” in each case. Besides, the Potency result in experiment [8], in experiment [16], in experiment [17], in experiment [9] and in experiment [18] was “inactive” throughout. The Potency in [5] is 10 µM (active).

For the compound `CC(C)(C)CC(C)(C)c1ccc(O)c(-n2nc3ccccc3n2)c1`, the Potency in experiment [1] is 13.5 µM (active); in experiment [2] it was 12.6 µM (active); in [11], 16.9 µM (active); in experiment [5] it was 11.2 µM (active); in experiment [19], 5.01 µM (active); in experiment [13] it was 10 µM (active). Moreover, the Potency in [8] was 10 µM (active); in [16] it was 11.2 µM (active); in experiment [9], 10 µM (active); in experiment [18], 12.6 µM (active). Further, the Potency entry in [10], in experiment [6] and in [20] was “inactive” in each case.

Turning to `CCCCc1cc2ccccc2c(OCCN(C)C)n1`, the Potency result in experiment [1], in experiment [10], in experiment [3], in [4], in [5] and in experiment [6] was “inactive” throughout. For the same compound, the Potency entry in experiment [12], in [13], in experiment [14], in experiment [7], in [15] and in [20] was “inactive” each time. For the same compound, the Potency result in experiment [8], in [16], in experiment [17], in experiment [9] and in experiment [18] was “inactive” in each case.

In the case of `CC(C)Nc1cccnc1N1CCN(C(=O)c2cc3cc(NS(C)(=O)=O)ccc3[nH]2)CC1`, the Potency was 1.07 µM (active) in experiment [1] and 7.94 µM (active) in experiment [19]. Besides, the Potency entry in [3], in experiment [4], in experiment [11], in [5], in experiment [6] and in experiment [12] was “inactive” in each case. Further, the Potency result in [14], in experiment [7], in experiment [15], in [20], in experiment [8] and in experiment [16] was “inactive” each time. Further, the Potency entry in experiment [17], in [9] and in [18] was “inactive” throughout.

Turning to `OC(C#CCN1CCCC1)(c1ccccc1)c1ccccc1`, the Potency in experiment [1] was 13.5 µM (active); in experiment [2], 8.91 µM (active); in experiment [11] it was 6.75 µM (active); in [12] it was 11.2 µM (active); in experiment [18], 11.2 µM (active). Also, the Potency result in experiment [4], in experiment [5], in [6] and in [15] was “inactive” each time.

Consider `CN1CCN(CCC(=O)N2c3ccccc3Sc3ccc(C(F)(F)F)cc32)CC1`, for which the Potency is 8.49 µM (active) in experiment [1] and 7.08 µM (active) in experiment [19]. Further, the Potency result in [4], in [5], in experiment [6], in [14], in experiment [16] and in experiment [9] was “inactive” in each case.

Regarding `NC1CCN(c2nc3c(cc2F)c(=O)c(C(=O)O)cn3-c2ccc(F)cc2F)C1` (stereo unspecified), the Potency result in experiment [1], in experiment [10], in experiment [4], in experiment [6], in experiment [7] and in [15] was “inactive” throughout. The Potency result in [20] and in [16] was “inactive” throughout.

As for `CC1(COc2ccc(CC3SC(=O)NC3=O)cc2)CCCCC1` (stereo unspecified), the Potency result in experiment [10], in experiment [2], in experiment [3], in experiment [4], in experiment [11] and in experiment [5] was “inactive” each time. For the same compound, the Potency entry in experiment [19], in experiment [6], in experiment [12], in experiment [13], in experiment [14] and in [7] was “inactive” in each case. Besides, the Potency result in experiment [15], in experiment [20], in experiment [8], in experiment [16], in experiment [17] and in experiment [9] was “inactive” in each case. The Potency entry in experiment [18] was “inactive”.

On to `NC(N)=NN=C(/C=C/c1ccc([N+](=O)[O-])o1)/C=C/c1ccc([N+](=O)[O-])o1`, for which the Potency in experiment [1] is 7.57 µM (active); in experiment [2], 2.82 µM (active); in experiment [3] it was 12.6 µM (active); in experiment [5], 2.24 µM (active); in [19] it was 2 µM (active); in experiment [12], 10 µM (active). Moreover, the Potency in experiment [13] was 12.6 µM (active); in experiment [7], 10 µM (active); in [8], 11.2 µM (active); in experiment [17], 7.08 µM (active); in experiment [18] it was 7.94 µM (active).

Take `Cc1cc(CC(=O)O)c(C)n1-c1ccc(Cl)cc1`: the Potency is 16.9 µM (active) in experiment [1], 8.91 µM (active) in [19] and 14.1 µM (active) in experiment [18]. Moreover, the Potency result in experiment [4], in experiment [5], in [6], in experiment [15] and in experiment [17] was “inactive” each time.

With `CN1CCc2cccc3c2[C@H]1Cc1ccc(O)c(O)c1-3`, the Potency in experiment [1] is 7.57 µM (active); in experiment [11], 7.57 µM (active); in [5], 11.2 µM (active); in [19], 2.82 µM (active); in experiment [12] it was 10 µM (active); in [13], 7.94 µM (active). Further, the Potency was 3.98 µM (active) in [14]; 11.2 µM (active) in [7]; 8.91 µM (active) in experiment [15]; 15.1 µM (active) in experiment [20]; 8.91 µM (active) in experiment [17]; 7.08 µM (active) in experiment [18]. Besides, the Potency entry in experiment [2] is “inactive”.

Consider `O=C(CCN1CCN2CCCC2C1)N1c2ccccc2Sc2ccc(Cl)cc21` (stereo unspecified), for which the Potency in experiment [1] is 5.36 µM (active); in experiment [2] it was 6.31 µM (active); in experiment [3], 14.1 µM (active); in [19], 5.01 µM (active). Besides, the Potency entry in [4], in experiment [5], in experiment [6] and in experiment [9] was “inactive” in each case.

Take `CC(C)(C)NC[C@H](O)COc1nsnc1N1CCOCC1`: the Potency was 3.38 µM (active) in [1]; 5.62 µM (active) in experiment [2]; 7.94 µM (active) in experiment [3]; 7.57 µM (active) in experiment [11]; 3.55 µM (active) in experiment [5]; 1.26 µM (active) in experiment [19]. Moreover, the Potency is 3.98 µM (active) in experiment [12]; 3.55 µM (active) in [13]; 3.16 µM (active) in experiment [14]; 6.31 µM (active) in experiment [7]; 2.24 µM (active) in experiment [15]; 12 µM (active) in experiment [20]. For the same compound, the Potency in experiment [16] is 12.6 µM (active); in experiment [17], 5.01 µM (active); in experiment [9] it was 6.31 µM (active); in experiment [18], 5.01 µM (active).

Regarding `CN1CCN(c2cc3c(cc2F)c(=O)c(C(=O)O)cn3-c2ccc(F)cc2)CC1`, the Potency entry in experiment [1], in experiment [10], in experiment [3], in experiment [4], in experiment [5] and in experiment [6] was “inactive” in each case. The Potency result in [7], in experiment [15], in experiment [20], in experiment [8], in experiment [16] and in experiment [9] was “inactive” each time. For the same compound, in experiment [18], the Potency entry was “inactive”.
